Values joined by “and” are separate entries in the source; they are usually repeats but may differ in a detail not shown here. Equal entries are not always repeated. Records with an inconclusive call do not appear. A call without a number means that no potency is given here. Active and inactive are the calls of the source. Unless noted, calls follow the shape of the dose curve; as a rule, active = well fitted curve in the direction sought with a large enough effect; inconclusive = small, poorly fitted or top-dose-only effect, or another doubt; inactive = no such curve, though single readings can be large; an effect the other way counts as inactive or inconclusive.
Assays:
[1] = Cell Viability - NIH 3T3 (AID 541); details: NIH 3T3 cell viability, qHTS; activity change, negative = cytotoxicity: at 92.2 µM (top of the series); also: nearly all actives have a fitted effect of over 25% in size
In short: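 Luminescent ATP signal (CellTiter-Glo) served as the viability read-out after NIH 3T3 cells were exposed to compounds over a concentration range for 40 hr at 37 °C. Hill-equation modelling of concentration-response data gave AC50.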

[2] = Cell Viability - H-4-II-E (AID 543); also: nearly all actives have a fitted effect of over 35% in size
In short: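 Luminescent ATP signal (CellTiter-Glo) served as the viability read-out, with cytotoxicity seen as a concentration-dependent ATP drop. Cells were treated for 40 hours in complete medium. AC50 values derive from Hill-equation modelling.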

[3] = Cell Viability - LYMP2-005 (AID 967)
In short: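 qHTS viability screen in LYMP2-005 cells: 24 h at 37 C with compound, ATP luminescence via CellTiter-Glo, AC50 from Hill curves.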

[4] = biological target: Bile acid receptor (Homo sapiens) (UniProt Q96RI1); test: qHTS assay for small molecule agonists of farnesoid X receptor signaling (AID 588527; calls by dose curve); details: HEK293T FXR-UAS-bla, beta-lactamase ratio, 16 h; stronger effect = higher value
Sequence of Bile acid receptor (Homo sapiens) (Q96RI1 whole entry, looked up): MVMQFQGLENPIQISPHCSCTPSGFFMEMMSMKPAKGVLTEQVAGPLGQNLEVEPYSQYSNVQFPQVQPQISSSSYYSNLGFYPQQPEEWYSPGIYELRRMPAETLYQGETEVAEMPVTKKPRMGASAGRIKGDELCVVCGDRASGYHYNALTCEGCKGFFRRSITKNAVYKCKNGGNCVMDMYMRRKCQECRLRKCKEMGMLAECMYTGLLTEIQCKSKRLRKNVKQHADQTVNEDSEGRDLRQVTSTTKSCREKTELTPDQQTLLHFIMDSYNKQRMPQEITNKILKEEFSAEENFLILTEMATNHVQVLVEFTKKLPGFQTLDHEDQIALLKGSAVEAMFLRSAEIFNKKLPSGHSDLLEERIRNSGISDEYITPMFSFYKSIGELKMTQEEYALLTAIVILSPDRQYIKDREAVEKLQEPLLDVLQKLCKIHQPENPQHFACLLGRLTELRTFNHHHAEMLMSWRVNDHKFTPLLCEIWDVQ
In short: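 FXR-UAS-bla HEK293T cells (10% dialyzed FBS) preincubated 5-7 h at 37 C, then compounds at up to 92 uM for 16 h at 37 C. CCF4 beta-lactamase read-out after 2 h RT. Normalized to chenodeoxycholic acid (100 uM) and DMSO; Hill fit gave EC50 and efficacy.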

[5] = biological target: Glucocorticoid receptor (Homo sapiens) (UniProt P04150); test: qHTS assay for small molecule agonists of glucocorticoid receptor signaling (AID 588532; active = well fitted curve in the direction sought with a large enough effect in the signal ratio, with a control signal flat; the % refers to the signal ratio); details: HeLa MMTV-bla, beta-lactamase ratio, agonist, 18 h; stronger effect = higher value; percent of dexamethasone control, DMSO zero
Sequence of Glucocorticoid receptor (Homo sapiens) (P04150 whole entry, looked up): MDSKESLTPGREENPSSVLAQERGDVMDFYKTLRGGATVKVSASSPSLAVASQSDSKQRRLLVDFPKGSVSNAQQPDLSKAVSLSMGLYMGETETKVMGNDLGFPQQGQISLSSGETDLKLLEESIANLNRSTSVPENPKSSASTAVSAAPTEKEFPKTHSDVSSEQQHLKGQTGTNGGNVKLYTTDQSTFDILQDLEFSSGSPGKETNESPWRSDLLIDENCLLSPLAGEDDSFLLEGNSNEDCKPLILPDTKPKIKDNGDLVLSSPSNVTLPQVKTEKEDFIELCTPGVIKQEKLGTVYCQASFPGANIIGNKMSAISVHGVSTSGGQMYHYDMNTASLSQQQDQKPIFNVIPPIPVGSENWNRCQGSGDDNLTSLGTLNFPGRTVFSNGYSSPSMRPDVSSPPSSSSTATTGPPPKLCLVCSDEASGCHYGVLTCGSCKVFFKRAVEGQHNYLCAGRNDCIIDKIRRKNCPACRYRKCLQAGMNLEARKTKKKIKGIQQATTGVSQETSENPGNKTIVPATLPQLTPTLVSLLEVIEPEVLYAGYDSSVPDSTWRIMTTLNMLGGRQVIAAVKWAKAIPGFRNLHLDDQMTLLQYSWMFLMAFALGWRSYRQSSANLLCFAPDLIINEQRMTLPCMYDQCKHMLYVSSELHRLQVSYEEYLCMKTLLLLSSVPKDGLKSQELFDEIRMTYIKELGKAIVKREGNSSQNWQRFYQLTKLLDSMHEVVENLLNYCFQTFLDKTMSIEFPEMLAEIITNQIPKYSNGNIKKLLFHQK
In short: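 Using MMTV-bla HeLa cells in medium with 1% stripped FBS and 25 mM HEPES, compounds were titrated and incubated overnight-length (18 h). Beta-lactamase cleavage of CCF4 was quantified by dual-emission fluorescence.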

[6] = biological target: Glucocorticoid receptor (Homo sapiens) (UniProt P04150); test: qHTS assay for small molecule antagonists of glucocorticoid receptor signaling (AID 588533; active = well fitted inhibition curve with a large enough effect in the signal ratio, with a control signal flat, not every such curve was filed as active; the % refers to the signal ratio;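 also: cells stimulated with 2 nM dexamethasone as agonist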)
In short: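 Antagonist-mode qHTS: compound titrations added to GRE-bla HeLa cells, then dexamethasone 2 nM final; 18 h, 37 C. CCF4 FRET fluorescence normalized to dexamethasone and DMSO; IC50 from Hill fit.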

[7] = biological target: Peroxisome proliferator-activated receptor delta (Homo sapiens) (UniProt Q03181); test: qHTS assay for small molecule agonists of peroxisome proliferator-activated receptor delta signaling (AID 588534; calls by dose curve)
Sequence of Peroxisome proliferator-activated receptor delta (Homo sapiens) (Q03181 whole entry, looked up): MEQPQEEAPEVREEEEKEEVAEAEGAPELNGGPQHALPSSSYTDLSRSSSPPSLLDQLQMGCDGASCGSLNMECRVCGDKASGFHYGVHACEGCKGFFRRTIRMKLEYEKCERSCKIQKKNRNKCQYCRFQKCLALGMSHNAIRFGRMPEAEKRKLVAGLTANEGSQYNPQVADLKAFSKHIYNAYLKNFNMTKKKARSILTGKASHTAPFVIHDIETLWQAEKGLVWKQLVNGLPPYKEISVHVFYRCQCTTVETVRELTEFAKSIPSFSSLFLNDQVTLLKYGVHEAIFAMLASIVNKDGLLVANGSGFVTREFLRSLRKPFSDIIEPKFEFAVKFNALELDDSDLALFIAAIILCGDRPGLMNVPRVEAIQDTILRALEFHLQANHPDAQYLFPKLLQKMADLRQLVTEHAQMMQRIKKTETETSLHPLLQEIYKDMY
In short: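 Fluorescence from CCF4 substrate cleavage by beta-lactamase reporter, read 2 hrs at RT, measured agonist activity. Compounds were tested with 18 hrs exposure at 37 C. Concentration-response data fitted to Hill equation.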

[8] = qHTS assay for small molecule antagonists of peroxisome proliferator-activated receptor delta signaling (AID 588535; active = well fitted inhibition curve with a large enough effect in the signal ratio, with a control signal flat, not every such curve was filed as active; the % refers to the signal ratio;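 as to max response: cells co-treated with a PPAR-delta agonist as stimulator during compound exposure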); details: HEK293T PPARd-UAS-bla, beta-lactamase FRET ratio, 18 h; 460 nm channel
In short: (§1)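 HEK293T PPAR-delta-UAS-bla cells, 4000/well, 2% charcoal/dextran FBS; 5 h 37 C; cpd titration; 18 h 37 C; CCF4 2 h RT; FI 460/530 nm; Hill fit → IC50, efficacy.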

[9] = biological target: Peroxisome proliferator-activated receptor delta (Homo sapiens) (UniProt Q03181); test: as above
In short: as §1

[10] = biological target: Vitamin D3 receptor (Homo sapiens) (UniProt P11473); test: qHTS assay for small molecule agonists of vitamin D receptor signaling (AID 588543; calls by dose curve)
Sequence of Vitamin D3 receptor (Homo sapiens) (P11473 whole entry, looked up): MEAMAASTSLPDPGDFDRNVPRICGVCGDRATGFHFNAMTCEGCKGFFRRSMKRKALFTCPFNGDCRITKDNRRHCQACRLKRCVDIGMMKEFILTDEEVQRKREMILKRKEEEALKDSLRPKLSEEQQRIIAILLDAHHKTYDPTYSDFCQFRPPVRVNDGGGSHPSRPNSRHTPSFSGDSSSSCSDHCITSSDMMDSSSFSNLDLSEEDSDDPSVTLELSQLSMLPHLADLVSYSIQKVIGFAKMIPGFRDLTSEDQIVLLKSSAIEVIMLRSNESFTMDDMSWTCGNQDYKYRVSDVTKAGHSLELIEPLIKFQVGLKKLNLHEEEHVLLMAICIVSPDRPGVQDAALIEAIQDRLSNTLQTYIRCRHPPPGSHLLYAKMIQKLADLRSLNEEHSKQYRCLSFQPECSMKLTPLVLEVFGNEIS
In short: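 qHTS in agonist mode: compound titrations stimulate a VDR-driven β-lactamase reporter in HEK293T cells over 16 h at 37 °C. Response normalized to 50 nM 1α,25-dihydroxyvitamin D3 = 100%, DMSO = 0%; Hill fitting gives EC50 and maximal response.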

[11] = biological target: Thyroid hormone receptor beta (Homo sapiens) (UniProt P10828); test: qHTS assay for small molecule agonists of thyroid hormone receptor beta signaling (AID 588545; calls by dose curve)
Sequence of Thyroid hormone receptor beta (Homo sapiens) (P10828 whole entry, looked up): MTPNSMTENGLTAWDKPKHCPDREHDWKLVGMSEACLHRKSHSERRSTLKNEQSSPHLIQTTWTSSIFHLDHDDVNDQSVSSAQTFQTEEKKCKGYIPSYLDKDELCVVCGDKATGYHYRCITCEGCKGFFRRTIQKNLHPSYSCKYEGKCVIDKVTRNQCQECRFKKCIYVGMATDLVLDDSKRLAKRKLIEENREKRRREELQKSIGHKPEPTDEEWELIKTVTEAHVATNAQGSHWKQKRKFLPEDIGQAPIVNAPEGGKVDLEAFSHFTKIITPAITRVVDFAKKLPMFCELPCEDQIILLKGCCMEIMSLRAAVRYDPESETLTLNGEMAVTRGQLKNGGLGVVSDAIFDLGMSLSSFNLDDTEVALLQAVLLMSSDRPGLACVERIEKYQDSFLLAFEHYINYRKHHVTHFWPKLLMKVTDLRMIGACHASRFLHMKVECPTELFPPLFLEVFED
In short: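 Agonist-mode beta-lactamase reporter assay, HEK 293 cells, 2% charcoal/dextran FBS; cells plated 4 hrs, compound 18 hrs at 37 C, CCF4 2 hrs RT. Normalized to 10 nM T3 (100%) and DMSO (0%); Hill fit gives EC50, efficacy.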

[12] = qHTS assay for small molecule agonists of the antioxidant response element (ARE) signaling pathway (AID 651741; active = well fitted activation curve with a large enough effect in the signal ratio; the % refers to the signal ratio; also: potency is read from the fitted curve at half-maximal effect)
In short: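 Quantitative HTS in HepG2 cells stably expressing an ARE-beta-lactamase reporter; 16 h compound exposure at 37 C, followed by 2 h room-temperature incubation with LiveBLAzer B/G FRET substrate and fluorescence measurement.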

[13] = qHTS assay for small molecule activators of the p53 signaling pathway (AID 651743; active = well fitted activation curve with a large enough effect in the signal ratio, not every such curve was filed as active; the % refers to the signal ratio); details: HCT-116 p53RE-bla, beta-lactamase FRET ratio, 16 h; activation: stronger effect = higher value
In short: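 Read-out is fluorescence intensity from the LiveBLAzer B/G FRET substrate, added for 2 hours at room temperature after HCT-116 p53RE-bla cells had been incubated with compounds for 16 hours at 37 C.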

[14] = qHTS assay for small molecule activators of the nuclear factor-kappa B (NF-kB) signaling pathway (AID 651749; active = well fitted activation curve with a large enough effect in the signal ratio; the % refers to the signal ratio); details: NF-kB-bla ME-180 cells, beta-lactamase FRET ratio, 16 h; stronger effect = higher value
In short: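 Readout: beta-lactamase reporter driven by an NF-kB response element, detected fluorescently as loss of FRET. Cells were the ME-180 line, treated 16 hr at 37C with pin-transferred compound.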

[15] = qHTS assay for environmental chemicals that activate the Aryl hydrocarbon Receptor (AhR) signaling pathway (AID 651777); details: 1A2-DRE human hepatoma cells, luciferase, 24 h; activation: stronger effect = higher value; also: nearly all actives have a fitted effect of over 15% in size
In short: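 Reporter gene assay: hepatoma cells with DRE/CYP1A2-luciferase, 24 hr compound incubation at 37 C, 5% CO2, luminescence after One-Glo (30 min, RT).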

[16] = Cell Viability - LYMP2-001 (AID 921); also: nearly all actives have a fitted effect of over 70% in size
In short: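 qHTS, 1536-well; lymphoblastoid cells, 24 hr compound, 37 C; ATP by CellTiter-Glo, 30 min RT; luminescence; Hill-fit AC50.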

[17] = Cell Viability - LYMP2-010 (AID 981); also: nearly all actives have a fitted effect of over 55% in size
In short: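 Luminescent ATP signal (CellTiter-Glo) served as the viability read-out. Cells of the human lymphoblastoid line were treated with compound over a concentration range for 24 hours at 37 C, and AC50 values came from Hill-equation modeling.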

[18] = Cell Viability - LYMP2-020 (AID 986); also: nearly all actives have a fitted effect of over 55% in size
In short: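 Luminescent ATP signal (CellTiter-Glo, 30 min at room temperature) is the read-out after 24 h compound treatment of lymphoblastoid cells at 37 C. AC50 values come from Hill-equation fits across concentrations.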

[19] = biological target: Peroxisome proliferator-activated receptor gamma (Homo sapiens) (UniProt P37231); test: qHTS assay for small molecule antagonists of peroxisome proliferator-activated receptor gamma signaling (AID 588537; active = well fitted inhibition curve with a large enough effect in the signal ratio, with a control signal flat, not every such curve was filed as active; the % refers to the signal ratio;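 also: reporter cells co-stimulated with 50 nM rosiglitazone agonist during compound treatment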)
Sequence of Peroxisome proliferator-activated receptor gamma (Homo sapiens) (P37231 whole entry, looked up): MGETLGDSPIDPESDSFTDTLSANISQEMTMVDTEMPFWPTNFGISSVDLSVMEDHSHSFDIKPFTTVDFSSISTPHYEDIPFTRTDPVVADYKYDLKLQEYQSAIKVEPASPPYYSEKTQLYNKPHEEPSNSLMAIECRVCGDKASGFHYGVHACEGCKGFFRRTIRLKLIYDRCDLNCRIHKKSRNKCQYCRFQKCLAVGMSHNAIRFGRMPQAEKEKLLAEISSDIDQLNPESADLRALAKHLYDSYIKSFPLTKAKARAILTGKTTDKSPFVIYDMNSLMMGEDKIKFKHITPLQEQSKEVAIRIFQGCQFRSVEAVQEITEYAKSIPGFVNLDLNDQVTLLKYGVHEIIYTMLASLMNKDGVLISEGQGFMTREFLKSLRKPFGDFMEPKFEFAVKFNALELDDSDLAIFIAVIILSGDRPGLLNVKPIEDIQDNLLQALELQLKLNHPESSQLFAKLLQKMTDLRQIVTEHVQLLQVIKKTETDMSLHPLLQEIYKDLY
In short: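 Antagonist mode, beta-lactamase reporter in HEK293; charcoal/dextran FBS 1%; 3000 cells/well, 37 C 6-6.5 h; cpd titration + rosiglitazone 50 nM final, 16 h 37 C; CCF4, 2 h RT; 460/530 nm; Hill fit → IC50, efficacy.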

[20] = biological target: Estrogen receptor (Homo sapiens) (UniProt P03372); test: qHTS assay for small molecule antagonists of estrogen receptor alpha signaling (AID 588513; active = well fitted curve in the direction sought with a large enough effect in the signal ratio, with a control signal flat, not every such curve was filed as active; the % refers to the signal ratio)
Sequence of Estrogen receptor (Homo sapiens) (P03372 whole entry, looked up): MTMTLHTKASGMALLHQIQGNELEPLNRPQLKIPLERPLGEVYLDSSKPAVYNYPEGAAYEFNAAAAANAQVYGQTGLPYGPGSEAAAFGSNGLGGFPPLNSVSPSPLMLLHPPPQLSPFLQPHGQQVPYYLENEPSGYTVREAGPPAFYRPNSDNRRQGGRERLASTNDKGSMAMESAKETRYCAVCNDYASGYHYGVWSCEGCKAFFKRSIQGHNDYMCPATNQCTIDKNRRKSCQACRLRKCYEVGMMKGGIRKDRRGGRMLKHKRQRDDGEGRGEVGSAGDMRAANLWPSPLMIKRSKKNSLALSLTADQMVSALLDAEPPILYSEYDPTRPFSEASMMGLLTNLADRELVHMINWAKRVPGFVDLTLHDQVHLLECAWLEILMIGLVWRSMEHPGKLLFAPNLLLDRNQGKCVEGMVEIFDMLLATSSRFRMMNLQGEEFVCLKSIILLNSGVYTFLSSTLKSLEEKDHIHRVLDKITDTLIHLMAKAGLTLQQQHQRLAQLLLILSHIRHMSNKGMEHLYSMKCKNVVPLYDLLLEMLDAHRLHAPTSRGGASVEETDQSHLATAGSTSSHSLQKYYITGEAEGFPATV
In short: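 Cells were plated at 5000/well and incubated 4 h at 37 C. Compounds were added as 1:2 dilution series, duplicates. 17-beta-estradiol (0.5nM final) was added for 18 h before CCF4 detection.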

Compound	Potency [1]	Potency [2]	Potency [3]	activation [4]	activation [5]	outcome [6]	outcome [7]	max response [8]	outcome [9]	outcome [10]	Potency [11]	Potency [12]	activation [13]	activation [14]	activation [15]	Potency [16]	Potency [17]	Potency [18]	Potency [19]	Potency [20]
OCCCCO	inactive	inactive	inactive	-2.93% (inactive)	-5.33% (inactive)	inactive	inactive	-23.5%	inactive	inactive	inactive	inactive	-4.12% (inactive)	-0.721% (inactive)	-0.427% (inactive)	–	–	–	–	–
Clc1ccc(Cl)c(Cl)c1	inactive	inactive	inactive	–	–	–	inactive	-17.8% and 7%	inactive	inactive	inactive	inactive	–	–	0.0505% (inactive) and 0.0105% (inactive)	inactive	inactive	inactive	inactive	–
CC(C)CON=O	inactive	inactive	inactive	–	2.25% (inactive)	inactive	inactive	-5.59%	inactive	inactive	–	–	-2.37% (inactive)	–	1.53% (inactive)	inactive	inactive	inactive	–	inactive
CN=C=O	inactive	inactive	–	–	–	–	inactive	61.5%	inactive	–	–	inactive	-2.98% (inactive)	–	-0.54% (inactive)	inactive	inactive	–	–	–
C=CCCl	inactive	inactive	inactive	–	2.78% (inactive)	inactive	inactive	–	–	inactive	–	–	-1.58% (inactive)	-0.803% (inactive)	1.05% (inactive)	–	inactive	inactive	inactive	inactive
c1ccoc1	inactive	inactive	–	–	-5.47% (inactive)	inactive	inactive	–	–	inactive	inactive	–	1.16% (inactive)	0.149% (inactive)	-0.801% (inactive)	–	inactive	–	inactive	inactive
CCC(Cl)[N+](=O)[O-] (stereo unspecified)	inactive	inactive	inactive	-1.12% (inactive)	–	–	inactive	2.58%	inactive	–	inactive	–	-1.08% (inactive)	0.0697% (inactive)	-0.0264% (inactive)	inactive	–	inactive	inactive	inactive
Clc1cccc2ccccc12	inactive	inactive	inactive	–	–	–	inactive	-15.1%	inactive	inactive	inactive	inactive	–	0.856% (inactive)	-0.754% (inactive)	inactive	inactive	inactive	–	–
CC(C)Br	inactive	inactive	inactive	-0.0522% (inactive)	–	inactive	–	–	–	inactive	inactive	inactive	-2.41% (inactive)	–	-0.85% (inactive)	inactive	inactive	inactive	inactive	inactive
NNC(N)=S	inactive	inactive	–	-2.79% (inactive)	0.137% (inactive)	–	inactive	–	–	inactive	inactive	–	-3.14% (inactive)	0.227% (inactive)	0.972% (inactive)	inactive	inactive	inactive	inactive	inactive
C/C=C/CC#N	inactive	inactive	inactive	-1.31% (inactive)	–	–	inactive	-4.54%	inactive	–	inactive	–	-0.715% (inactive)	1.19% (inactive)	-0.768% (inactive)	inactive	inactive	–	–	inactive
c1ccc(NNc2ccccc2)cc1	inactive	inactive	inactive	1.06% (inactive) and 0.0431% (inactive)	1.14% (inactive) and -8.47% (inactive)	inactive	inactive	13.2% and 5.7%	inactive	inactive	–	inactive	-0.259% (inactive) and 0.698% (inactive)	0.182% (inactive) and 3.71% (inactive)	–	inactive	inactive	inactive	–	–
Nc1cc(Cl)cc(Cl)c1	inactive	inactive	inactive	-0.351% (inactive)	–	–	inactive	-13.8%	inactive	inactive	inactive	–	–	0.8% (inactive)	–	inactive	–	inactive	inactive	–
C1CC2OC2CC1C1CO1 (stereo unspecified)	inactive	inactive	inactive	-0.198% (inactive)	–	–	inactive	13.2%	inactive	–	inactive	inactive	-4.75% (inactive) and -3.06% (inactive)	-0.692% (inactive) and -2.3% (inactive)	–	inactive	inactive	–	inactive	–
O=[N+]([O-])c1ccccc1-c1ccccc1	inactive	inactive	inactive	–	–	–	–	–	–	–	inactive	inactive	-1.36% (inactive)	–	-0.891% (inactive)	inactive	inactive	inactive	–	inactive
ClCCOCCCl	inactive	inactive	–	-1.24% (inactive)	0.183% (inactive)	inactive	inactive	5.43%	inactive	–	–	inactive	-1.88% (inactive)	-0.467% (inactive)	-0.172% (inactive)	inactive	inactive	inactive	–	–
CCCCCc1cc(O)cc(O)c1	inactive	inactive	–	2.26% (inactive)	–	–	inactive	–	–	inactive	–	42.2 µM (active)	–	–	–	–	inactive	inactive	–	–

From PubChem BioAssay (NCATS)
